Data taken from paper PMC7826789 (International Journal of Molecular Sciences, 2021).

System: FLT3(ITD,F691L)
Details: Compound Concentration (nM):1000
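Also: KINOMEscan scanMAX binding as percent activity remaining versus control; lower means stronger binding.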

SMILES	Percent Control [%]
COc1ccccc1-c1cc(/C=C2\C(=O)Nc3ncc(Br)cc32)cc(Br)c1O [GW442130X]	100
NS(=O)(=O)c1ccc(N/N=C2\C(=O)Nc3ccc(C(=O)NCCc4c[nH]cn4)cc32)cc1 [GW300660X]	4.1
NS(=O)(=O)c1ccc(N/N=C2\C(=O)Nc3ccc(C(=O)NCc4ccncc4)cc32)cc1 [GW300657X]	17
NS(=O)(=O)c1ccc(N/N=C2\C(=O)Nc3ccc(Cl)cc32)cc1 [GW280670X]	36
Cl.O=S1CCN(Cc2ccc(-c3ccc4ncnc(Nc5ccc(OCc6ccccc6)c(F)c5)c4c3)o2)CC1 [GW576924A]	100
NS(=O)(=O)c1ccc(N/N=C2\C(=O)Nc3ccc(-c4cnco4)cc32)cc1 [GW276655]	18
COc1cccc(-c2c[nH]c3c(N/N=C/c4ccncc4)ncnc23)c1 [GW814408X]	43
